The whole screen tested about 310,000 compounds, of which about 1,700 (0.55%) were called active. Cut-off read from the data, not from the text of the source: active = inhibition above about 50%; inactive = the rest. For the sample, actives were picked, then their nearest neighbours and some compounds at random.
These compounds were tested against Histone-lysine N-methyltransferase NSD2 (Homo sapiens) (UniProt O96028) (assay: blockers of NSD2 lysine methylation activity – biochemical, AlphaScreen, single concentration, set 2, primary screen (AID 743445)). Conditions: NSD2 peptide methylation, 120 min, at 12.5 µM, hits give high values.
Sequence of Histone-lysine N-methyltransferase NSD2 (Homo sapiens) (O96028 whole entry, looked up): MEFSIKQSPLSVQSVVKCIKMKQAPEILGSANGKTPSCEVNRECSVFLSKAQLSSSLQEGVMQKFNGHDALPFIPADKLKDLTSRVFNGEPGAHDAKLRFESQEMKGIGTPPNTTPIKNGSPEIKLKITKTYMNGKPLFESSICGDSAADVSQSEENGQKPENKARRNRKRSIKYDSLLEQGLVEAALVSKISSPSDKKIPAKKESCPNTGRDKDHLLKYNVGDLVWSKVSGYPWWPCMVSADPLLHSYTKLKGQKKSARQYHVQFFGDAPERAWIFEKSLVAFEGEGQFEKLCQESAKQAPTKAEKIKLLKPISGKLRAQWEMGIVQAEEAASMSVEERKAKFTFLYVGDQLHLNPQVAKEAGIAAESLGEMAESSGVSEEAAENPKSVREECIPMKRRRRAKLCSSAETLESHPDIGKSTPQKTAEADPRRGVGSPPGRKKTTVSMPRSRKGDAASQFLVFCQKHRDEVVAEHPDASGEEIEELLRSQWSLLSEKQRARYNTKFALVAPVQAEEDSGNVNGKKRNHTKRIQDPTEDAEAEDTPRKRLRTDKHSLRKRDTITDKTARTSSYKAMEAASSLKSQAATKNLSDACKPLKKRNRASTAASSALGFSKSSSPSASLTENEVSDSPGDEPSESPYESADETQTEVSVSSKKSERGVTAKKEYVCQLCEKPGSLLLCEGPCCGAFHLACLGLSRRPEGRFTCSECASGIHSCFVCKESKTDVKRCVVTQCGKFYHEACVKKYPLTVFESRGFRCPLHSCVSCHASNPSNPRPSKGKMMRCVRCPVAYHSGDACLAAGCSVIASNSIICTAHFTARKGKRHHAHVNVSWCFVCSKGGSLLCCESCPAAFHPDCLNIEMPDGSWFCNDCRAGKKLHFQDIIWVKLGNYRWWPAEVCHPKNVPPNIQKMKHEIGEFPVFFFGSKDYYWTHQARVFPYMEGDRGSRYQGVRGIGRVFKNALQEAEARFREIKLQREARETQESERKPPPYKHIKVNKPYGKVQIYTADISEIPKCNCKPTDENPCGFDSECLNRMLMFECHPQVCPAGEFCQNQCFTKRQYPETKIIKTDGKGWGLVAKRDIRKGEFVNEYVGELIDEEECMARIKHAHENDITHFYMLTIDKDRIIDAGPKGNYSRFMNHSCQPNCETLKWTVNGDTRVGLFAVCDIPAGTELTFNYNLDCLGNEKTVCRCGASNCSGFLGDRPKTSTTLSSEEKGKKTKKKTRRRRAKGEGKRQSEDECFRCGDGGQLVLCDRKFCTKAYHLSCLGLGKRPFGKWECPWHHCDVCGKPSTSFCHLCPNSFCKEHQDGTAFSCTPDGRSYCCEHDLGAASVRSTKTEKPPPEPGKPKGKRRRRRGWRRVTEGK

Structure (SMILES) | inhibition
COC(=O)C1=C(C)N(Cc2cccc(C(F)(F)F)c2)C(=NCc2ccccc2)NC1c1ccccc1C(F)(F)F (stereo not drawn) | -2.64% (inactive)
C=CCc1cccc2cc(C(=O)OCC)c(=O)oc12 | 3.09% (inactive)
O=C1Nc2ccccc2OC1CC(=O)N1CCCCCCC1 (stereo not drawn) | 4.5% (inactive)
N#Cc1ccc(CSc2nnc(-c3ccccn3)n2-c2ccc(Cl)cc2)cc1 | 3.24% (inactive)
CC(=O)Oc1ccc2c(c1)C(=O)c1ccccc1C2=O | 4.31% (inactive)
CCCCN(C=O)c1c(CC)nc2c(OCc3ccccc3C(=O)OC)cccn12 | 2.37% (inactive)
CCOC(=O)N1CCN(CCC(=O)Nc2ccccc2)CC1 | -3.41% (inactive)
c1ccc(CNCc2ccc(CNCc3ccccc3)cc2)cc1 | 1.25% (inactive)
COc1ccc(S(=O)(=O)NCCCc2ccccc2)cc1 | -2.03% (inactive)
O=C(Cc1ccccc1)NC(=S)Nc1ccc(N2CCCCC2)cc1 | 0.281% (inactive)
O=C(CN1C(=O)c2ccc([N+](=O)[O-])cc2C1=O)Nc1nnc(C2CC2)s1 | 57.6% (active)
O=C(NCc1cccs1)C1CCCN(S(=O)(=O)c2ccc([N+](=O)[O-])cc2)C1 (stereo not drawn) | -2.05% (inactive)
CCN(CC)CCOc1ccc2c(c1)C(=NNC(=O)c1ccccn1)c1cc(OCCN(CC)CC)ccc1-2 | 64.6% (active)
COc1ccccc1CCNC(=O)C1CCN(c2nc(C)cc(C)n2)CC1 | -3.97% (inactive)
OC(c1ccccc1)c1nc(/C=C/c2ccc(C(F)(F)F)cc2)cs1 (stereo not drawn) | -1.07% (inactive)
O=C(CSc1nnc(-c2ccccc2O)o1)NC1CCCCC1 | 55.7% (active)
COCC(C)n1c(SCc2ccc(C(=O)OC)o2)nc2ccccc2c1=O (stereo not drawn) | -0.047% (inactive)
O=C(NCc1ccco1)c1nc(-c2ccccc2)n(-c2ccccc2)n1 | 59.6% (active)
Cc1cc(NS(=O)(=O)c2ccc(NC(=O)CSc3nnc(SCc4ccc(F)cc4)s3)cc2)nc(C)n1 | 1.71% (inactive)
CCOC(=O)c1c(C)[nH]c(C)c1S(=O)(=O)N(C)CC(=O)Nc1ccccc1C | 2.08% (inactive)

Structure (SMILES) | inhibition
OC(c1ccccc1)c1nc(-c2cnc3ccccc3c2)cs1 (stereo not drawn) | 2.58% (inactive)
CC(=O)c1cc(-c2ccccc2)n(CC(=O)NC2CCCCC2)c1C | 71.5% (active)
CCOc1ccc2nc(NC(=O)C3CC3)sc2c1 | -0.715% (inactive)
Cc1c(NC(=O)Nc2ccccc2)cccc1[N+](=O)[O-] | -2.18% (inactive)
O=C(O)c1ccccc1N=N/C(=N/Nc1cc(S(=O)(=O)O)ccc1O)c1ccccc1 | 70.7% (active)
Cc1ccc(S(=O)(=O)N/N=C(\c2ccccc2)C2CC2)cc1 | -5.26% (inactive)
Nn1c(SCC(=O)Nc2cccc3ccccc23)nnc1-c1cc(-c2ccc(F)cc2)n[nH]1 | 8.09% (inactive)
CC(=O)c1cc(-c2ccccc2)n(CCC(=O)NC2CCCCCC2)c1C | 1.47% (inactive)
S=C(NCc1ccc2c(c1)OCO2)NCc1ccco1 | 4.85% (inactive)
CC1(C)Cc2c(sc3nnn(Cc4ccc(Cl)cc4Cl)c(=O)c23)CO1 | 8.41% (inactive)
Cc1occc1-c1nnc(SCC(=O)NC2CCCCC2)o1 | 0.775% (inactive)
Cc1ccc(-n2c(SCC(=O)Nc3ccc(S(=O)(=O)Nc4nccs4)cc3)nnc2-c2ccccn2)cc1 | 10.5% (inactive)
O=C(CNC(=O)c1ccccc1)Oc1ccc([N+](=O)[O-])cc1 | 53.4% (active)
CN(C(=O)CCN1C(=O)/C(=C/c2ccccc2F)SC1=S)C1CCS(=O)(=O)C1 (stereo not drawn) | -1.43% (inactive)
C(=N/Nc1cc(N2CCOCC2)nc(N2CCOCC2)n1)/c1ccccc1 | 50.1% (active)
O=C(CSc1nc2c(c(=O)[nH]1)CCCC2)N1CCCCC1 | -1.56% (inactive)
COc1cc(C(=O)Nn2c(O)c(C3=c4ccccc4=NC3=O)sc2=S)ccc1O | 51.8% (active)
Cc1ccc(-n2c(SCC(=O)Nc3ccc(S(=O)(=O)Nc4nccs4)cc3)nnc2-c2ccncc2)cc1 | 6.51% (inactive)
COC(=O)c1nc(NC(=O)c2ccc(F)cc2)n[nH]1 | -3.85% (inactive)
Cc1cccc(N=Nc2c(C)[nH]n(-c3ccccc3)c2=O)c1 | 9.54% (inactive)

Structure (SMILES) | inhibition
COC(=O)c1ccccc1N=Nc1c(C)[nH][nH]c1=O | 0.329% (inactive)
O=C(NC(c1ccc(Cl)cc1)c1cnccn1)C1CCN(Cc2ccc(Cl)cc2)CC1 (stereo not drawn) | -0.128% (inactive)
Cc1ccc(NC(=O)C(C)Sc2nc(C)cs2)cc1 (stereo not drawn) | -1.63% (inactive)
COc1ccc(-n2c(SCC(=O)Nc3ccc(C)c(Cl)c3)nc3ccccc3c2=O)cc1 | 5.51% (inactive)
Cc1ccc(CC2(C)C(=O)Nc3ccc(OC(F)(F)F)cc32)cc1 (stereo not drawn) | -1.93% (inactive)
O=C(Cn1cc(C(F)(F)F)ccc1=O)Nc1ccc2c(c1)OCCO2 | 58% (active)
COC(=O)c1ccccc1-n1cc(COC(=O)NCCc2ccccc2)nn1 | -1.58% (inactive)
CC(C)NC(=O)C1(C)CCCCCN1C(=O)c1ccc(-c2ccccc2)cc1 (stereo not drawn) | -1.44% (inactive)
COc1ccccc1N(C)S(=O)(=O)c1ccc(C(=O)NC2CCCCCC2)cc1 | 50.3% (active)
COc1cc(C(C)=O)ccc1OC(C)C(=O)Nc1ccc(S(=O)(=O)N2CCCC2)cc1 (stereo not drawn) | -0.04% (inactive)
COc1ccc(-n2c(COc3ccc(C)cc3)nnc2SCC(=O)Nc2ccc(Oc3ccccc3)cc2)cc1 | 0.031% (inactive)
CN(C(=O)CN1C(=O)S/C(=C\c2ccccc2F)C1=O)C1CCS(=O)(=O)C1 (stereo not drawn) | 71.1% (active)
COc1ccc(-n2c(SCC(=O)NC3CCCC3)nnc2-c2ccncc2)cc1 | 7.3% (inactive)
COc1cccc(CNC(=O)C2CCCN(c3nc4ccccc4o3)C2)c1OC (stereo not drawn) | 0.947% (inactive)
O=C(CNS(=O)(=O)c1ccccc1F)N1CCN(c2ccccn2)CC1 | -3.13% (inactive)
O=C(CN1CCCc2ccccc21)NCc1ccc(F)cc1 | 0.199% (inactive)
Clc1ccc(-n2c(COc3ccccc3)nnc2SCc2nc3ccccc3[nH]2)cc1 | 1.86% (inactive)
COc1ccc(-c2cc(NC=O)c3ncc(-c4cc(OC)c(OC)c(OC)c4)n3c2)c(OC)c1 | 2.63% (inactive)

From PubChem BioAssay AID743445 (Broad Institute, 2014)
